# Experimental data published in the antibiotic and cytotoxicity screens of Wong et al. (2023).
# In all, about 39,000 compounds went through this assay and about 1,500 (3.8%) were called active. The list comes from a sample in which actives are over-represented; it also holds similar structures and randomly drawn compounds.
# Test system: HSkMC (human skeletal muscle cells)
# Experiment: cytotoxicity call (relative viability < 0.9)
# Details: 10 µM
row,SMILES,cytotoxicity call
1,CO[C@@H]1CN(C)C(=O)c2cc(NC(=O)NC3CCCCC3)ccc2OC[C@H](C)N(CCc2ccccc2)C[C@H]1C,inactive
2,C[C@H](CO)N1C[C@H](C)[C@@H](CN(C)Cc2ccc(Cl)c(Cl)c2)Oc2ccc(NC(=O)CCC(F)(F)F)cc2CC1=O,inactive
3,COc1ccc(S(=O)(=O)Nc2ccc3c(c2)C(=O)N([C@@H](C)CO)C[C@H](C)[C@@H](CN(C)C(=O)Nc2ccc(C(F)(F)F)cc2)OCCCC[C@@H](C)O3)cc1,inactive
4,C[C@@H]1CN([C@@H](C)CO)C(=O)c2cccc(NC(=O)Nc3ccc(C(F)(F)F)cc3)c2O[C@H]1CN(C)Cc1ccc(Oc2ccccc2)cc1,active
5,CCC(C)C1OC2(C=CC1C)CC1CC(CC=C(C)C(OC3CC(OC)C(OC4CC(OC)C(NC(C)=O)C(C)O4)C(C)O3)C(C)C=CC=C3COC4C(O)C(C)=CC(C(=O)O1)C34O)O2 (centres undefined),inactive
6,O=C(Nc1cccc2cccnc12)[C@@H]1[C@H](c2ccc(I)cc2)CC(=O)N1C(=O)OCc1ccccc1,inactive
7,C[C@@H]1CN([C@H](C)CO)C(=O)c2cccc(NC(=O)Nc3cccc4ccccc34)c2O[C@@H]1CN(C)S(=O)(=O)c1ccc(F)cc1,inactive
8,C[C@@H]1CCCCO[C@H](CN(C)C(=O)c2ccncc2)[C@@H](C)CN([C@@H](C)CO)C(=O)c2cc(NC(=O)NC3CCCCC3)ccc2O1,inactive
9,C[C@H]1CN([C@@H](C)CO)C(=O)c2ccccc2-c2ccccc2CO[C@H]1CN(C)Cc1ccccc1C(F)(F)F,inactive
10,C[C@H](CO)N1C[C@H](C)[C@@H](CN(C)C)OCCCC[C@H](C)Oc2ccc(NC(=O)Nc3cccc4ccccc34)cc2C1=O,inactive
11,CC(CCC(=O)NCC(=O)O)C1CCC2C3C(O)CC4CC(O)CCC4(C)C3CC(O)C12C (centres undefined),inactive
12,COc1ccc(C(=O)CC(=O)c2ccc(C(C)(C)C)cc2)cc1,active
13,O=C(Nc1cc(C(F)(F)F)cc(C(F)(F)F)c1)Nc1c(Br)cc(Br)cc1-c1nn[nH]n1,inactive
14,C[C@H](CO)N1C[C@H](C)[C@@H](CN(C)C(=O)Nc2ccc(C(F)(F)F)cc2)Oc2c(NC(=O)Nc3ccc(C(F)(F)F)cc3)cccc2C1=O,active
15,C[C@H](CO)N1C[C@H](C)[C@@H](CN(C)Cc2ccc(-c3ccccc3)cc2)Oc2ccc(NC(=O)Nc3cccc4ccccc34)cc2CC1=O,inactive
16,C[C@@H]1CCCCO[C@H](CN(C)C(=O)Nc2cccc3ccccc23)[C@H](C)CN([C@@H](C)CO)C(=O)c2cc(NS(=O)(=O)c3ccc(F)cc3)ccc2O1,inactive
17,CC(C)NC(=O)N[C@H]1C=C[C@@H](CC(=O)NCCN2CCCC2)O[C@H]1CO,inactive
18,C[C@H](CO)N1C[C@H](C)[C@H](CN(C)C(=O)Nc2ccc(C(F)(F)F)cc2)Oc2c(NC(=O)Nc3ccc4c(c3)OCO4)cccc2C1=O,inactive
19,C=C(C)CCn1cccc1C(C)=O,inactive
20,CC1(C(=O)O)CCC2(C)CCC3(C)C(=CC(=O)C4C5(C)CCC(O)C(C)(C)C5CCC43C)C2C1 (centres undefined),inactive
21,C[C@@H]1CN([C@H](C)CO)C(=O)c2cc(NC(=O)Nc3ccc(F)cc3)ccc2O[C@@H](C)CCCCO[C@@H]1CN(C)C(=O)NC1CCCCC1,inactive
22,C[C@H]1CCCCO[C@H](CN(C)C(=O)CCC(F)(F)F)[C@@H](C)CN([C@@H](C)CO)C(=O)c2cc(NC(=O)CCC(F)(F)F)ccc2O1,inactive

row,SMILES,cytotoxicity call
1,Cc1noc(C)c1NC(=O)Nc1ccc2c(c1)C(=O)N([C@H](C)CO)C[C@@H](C)[C@H](CN(C)C(=O)Nc1c(C)noc1C)OCCCC[C@@H](C)O2,inactive
2,Cc1ccc(S(=O)(=O)N(C)C[C@@H]2Oc3ccc(NC(=O)Nc4ccc(C(F)(F)F)cc4)cc3C(=O)N([C@H](C)CO)C[C@H]2C)cc1,inactive
3,CCNC(=O)C[C@@H]1C=C[C@H](NC(=O)C2CCOCC2)[C@H](CO)O1,inactive
4,CO[C@H]1C[C@H](O[C@@H]2/C(C)=C/C[C@@H]3C[C@@H](C[C@]4(CC[C@H](C)[C@@H](C5CCCCC5)O4)O3)OC(=O)[C@@H]3C=C(C)/C(=N/O)[C@H]4OC/C(=C\C=C\[C@@H]2C)[C@]43O)O[C@@H](C)[C@@H]1O,active
5,C[C@@H]1CN([C@@H](C)CO)C(=O)Cc2cc(NC(=O)Nc3cccc4ccccc34)ccc2O[C@@H]1CN(C)C(=O)Nc1cccc2ccccc12,inactive
6,C=CCOC(=O)[C@H]1[C@@H]2C(=O)O[C@@H](c3ccccc3)[C@@H](c3ccccc3)N2[C@@H](c2ccc(OCCOC(=O)[C@@H]3C[C@@H]4C(=O)N[C@@H](CCCCNC(C)=O)C(=O)N4[C@@H]3c3ccc(O)cc3)cc2)[C@]12C(=O)Nc1ccccc12,inactive
7,Cc1noc(C)c1S(=O)(=O)Nc1ccc2c(c1)CC(=O)N([C@@H](C)CO)C[C@@H](C)[C@@H](CN(C)Cc1ccc(-c3ccccc3)cc1)O2,inactive
8,COc1ccc(S(=O)(=O)N(C)C[C@@H]2Oc3c(NS(=O)(=O)c4ccc(C)cc4)cccc3C(=O)N([C@@H](C)CO)C[C@H]2C)cc1,inactive
9,COCC(=O)N(C)C[C@H]1Oc2cc(C#C[C@H](C)O)ccc2S(=O)(=O)N([C@@H](C)CO)C[C@@H]1C,inactive
10,C[C@@H]1CC[C@@]2(OC1)O[C@H]1C[C@H]3[C@H]4C[C@@H](O)[C@H]5C[C@@H](O[C@@H]6O[C@H](CO)[C@H](O[C@@H]7O[C@H](CO)[C@@H](O)[C@H](O[C@@H]8OC[C@@H](O)[C@H](O)[C@H]8O)[C@H]7O[C@@H]7O[C@H](CO)[C@@H](O[C@@H]8O[C@H](CO)[C@@H](O)[C@H](O)[C@H]8O)[C@H](O)[C@H]7O)[C@H](O)[C@H]6O)CC[C@]5(C)[C@@H]4CC[C@]3(C)[C@H]1[C@@H]2C,active
11,COc1ccc(NC(=O)Nc2ccc3c(c2)C(=O)N([C@@H](C)CO)C[C@H](C)[C@H](CN(C)Cc2ccc(Cl)c(Cl)c2)O3)cc1,active
12,CO/N=[N+](\[O-])NC(C)C,inactive
13,COc1ccc(NC(=O)N(C)C[C@@H]2Oc3ccc(NC(=O)Nc4ccc(C(F)(F)F)cc4)cc3CC(=O)N([C@@H](C)CO)C[C@@H]2C)cc1,inactive
14,O=C(O)C[C@@H]1CC[C@H]2[C@@H](COC[C@H](O)CN2S(=O)(=O)c2ccc(F)cc2)O1,inactive
15,C1CCC(C(C[C@H]2CCCCN2)C2CCCCC2)CC1,inactive
16,C[C@@H]1CN([C@@H](C)CO)C(=O)c2cc(NC(=O)CCCCCC(=O)Nc3ccccc3N)ccc2O[C@H]1CN(C)C(=O)Nc1ccc(F)cc1,inactive
17,O=C(CN1CCOCC1)NCC[C@H]1CC[C@@H](NC(=O)Nc2ccccc2)[C@H](CO)O1,inactive
18,C[C@H]1O[C@@H](O[C@H]2[C@@H](O)C[C@H](O[C@H]3[C@@H](O)C[C@H](O[C@H]4CC[C@@]5(C)[C@H](CC[C@@H]6[C@@H]5C[C@@H](O)[C@]5(C)[C@@H](C7=CC(=O)OC7)CC[C@]65O)C4)O[C@@H]3C)O[C@@H]2C)C[C@H](O)[C@@H]1O,active
19,C[C@H](CO)N1C[C@H](C)[C@@H](CN(C)S(C)(=O)=O)Oc2ccc(NS(=O)(=O)c3cccs3)cc2CC1=O,inactive
20,COc1ccc(S(=O)(=O)N(C)C[C@H]2Oc3ccc(NS(=O)(=O)c4ccc(F)cc4)cc3CC(=O)N([C@@H](C)CO)C[C@@H]2C)cc1,inactive
21,O=C(c1ccc(Cl)cc1)n1c2ccccc2c2ccccc21,inactive
22,Cc1noc(C)c1NC(=O)Nc1cccc2c1O[C@@H](CN(C)Cc1ccc(Oc3ccccc3)cc1)[C@@H](C)CN([C@H](C)CO)C2=O,inactive

row,SMILES,cytotoxicity call
1,NC(=O)CNC(=O)c1cccc(Cl)c1,inactive
2,CCN1C(=O)S[C@@H](CC(=O)O)C1=O,inactive
3,C[C@H]1CN([C@@H](C)CO)C(=O)Cc2cc(NC(=O)c3ccncc3)ccc2O[C@H]1CN(C)C(=O)NC1CCCCC1,inactive
4,NC(=S)c1cnccn1,inactive
5,Cc1noc(C)c1NC(=O)Nc1ccc2c(c1)C(=O)N([C@H](C)CO)C[C@@H](C)[C@H](CN(C)C(=O)Nc1ccc(C(F)(F)F)cc1)O2,inactive
6,C[C@@H]1CN([C@@H](C)CO)C(=O)c2cc(NC(=O)c3ccccc3)ccc2O[C@@H](C)CCCCO[C@@H]1CN(C)C(=O)NC1CCCCC1,inactive
7,CC(=O)O[C@H]1CC(C)(C)C[C@H]2[C@]13CO[C@@]21CC[C@H]2[C@@]4(C)CC[C@H](O[C@@H]5OC[C@H](O[C@@H]6O[C@H](CO)[C@@H](O)[C@H](O)[C@H]6O[C@@H]6OC[C@@H](O[C@@H]7O[C@H](CO)[C@@H](O)[C@H](O)[C@H]7O)[C@H](O)[C@H]6O)[C@H](O)[C@H]5O[C@@H]5O[C@H](CO)[C@@H](O)[C@H](O)[C@H]5O)[C@@](C)(CO)[C@@H]4CC[C@@]2(C)[C@]1(C)C[C@H]3O,active
8,Cc1ccc(S(=O)(=O)N(C)C[C@@H]2OCCCC[C@@H](C)Oc3ccc(NC(=O)Nc4ccc(F)cc4)cc3C(=O)N([C@@H](C)CO)C[C@H]2C)cc1,inactive
9,C=CCON1C(=O)[C@@H]2[C@@H](C1=O)[C@@H]1C=C[C@@H]2O1,inactive
10,COc1ccc2c3c([nH]c2c1)[C@H](CO)N(C[C@]13CCN(CC1)C(=O)Nc1ccc(cc1)F)C(=O)c1ccc(cc1)F,inactive
11,CNC(=O)CN1C(=O)[C@@H]2[C@@H](C1=O)[C@@H]1C=C[C@@H]2C1,inactive
12,C[C@@H]1CCCCO[C@@H](CN(C)C(=O)Nc2cccc3ccccc23)[C@H](C)CN([C@H](C)CO)C(=O)c2cc(NS(=O)(=O)c3ccc(F)cc3)ccc2O1,active
13,C[C@@H]1CN([C@H](C)CO)C(=O)Cc2cc(NC(=O)Nc3ccc(C(F)(F)F)cc3)ccc2O[C@@H]1CN(C)Cc1ccncc1,inactive
14,COc1ccc(C#Cc2ccc([C@H]3[C@@H](CO)N4CCCCN(S(=O)(=O)c5cn(C)cn5)C[C@H]34)cc2)cc1,active
15,CC(C)C[C@H](NC(=O)[C@H](CCc1ccccc1)NC(=O)CN1CCOCC1)C(=O)N[C@@H](Cc1ccccc1)C(=O)N[C@@H](CC(C)C)C(=O)[C@@]1(C)CO1,active
16,C[C@@H]1CN([C@H](C)CO)C(=O)Cc2cc(NS(C)(=O)=O)ccc2O[C@@H]1CN(C)S(=O)(=O)c1ccc(F)cc1,inactive
17,CC(C)(N)c1cn(C2CCN(C(=O)C3CCC(C(C)(C)C)CC3)CC2)nn1 (centres undefined),inactive
18,C[C@H]1CN([C@@H](C)CO)C(=O)c2cccc(NC(=O)C3CC3)c2O[C@H]1CN(C)C(=O)Nc1ccc2c(c1)OCO2,inactive
19,C[C@@H]1CN([C@@H](C)CO)C(=O)c2cc(NC(=O)c3ccccc3)ccc2O[C@@H](C)CCCCO[C@@H]1CN(C)Cc1ccccc1,inactive
20,C[C@@H]1CN([C@@H](C)CO)C(=O)c2cc(NC(=O)Nc3ccc(C(F)(F)F)cc3)ccc2O[C@@H](C)CCCCO[C@@H]1CN(C)CC1CCCCC1,inactive
